Data: PubChem BioAssay (NCI)
The panel holds about 83,000 compounds, 20% with a hit somewhere; the sample as a whole holds those more often.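 Cell lines were cultured in 96-well plates, exposed to a single compound concentration, and assessed for percent growth 48 hours later.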 Unmarked numbers belong to inactive results. Active and inactive are the calls of the source. Rule for the calls: active = growth percent below 10; inactive = the rest.

Tested on: RXF 393 renal
Test: NCI-60 one-dose screen, 48 h (100 = growth as untreated, 0 = no growth, -100 = all killed)
Details: 10 µM unless noted

Compared with `O=C1OC(N(Cc2ccc(Cl)cc2)c2ccccc2)c2ccccc21` (stereo not given), `c1ccc2nc(Cn3cc[n+](Cc4ccc5ccccc5n4)c3)ccc2c1` is lower in growth: 125% for the first, 86.6% for the second.

Going from `CN(C)CC/C=C1\c2ccccc2Sc2ccc(Cl)cc21` to `Clc1ccc(OCc2nc(-c3ccccc3)n[nH]2)c(Cl)c1`, the growth rises from 41.2% to 108%.

Compared with `CCCCC(=O)Nc1nc2ccc(SCCC)cc2s1`, `COc1ccc(CCNC=O)cc1OC` is higher in growth: 45.9% for the first, 87.9% for the second.

Going from `CC(C)CNCC(=O)Nc1ccc(Cc2ccc(NC(=O)CNCC(C)C)cc2)cc1` to `Cc1nccc2c3ccc(OCc4cn(Cc5ccc(Br)cc5)nn4)cc3n(CCCc3ccccc3)c12`, the growth rises from 46.7% to 82%.

Going from `O=C(O)c1ccc(-n2cc(/C=N/Nc3ccc(F)cc3)c(-c3cccc(C(F)(F)F)c3)n2)cc1` to `O=C(COc1ccc(Cl)cc1Cl)N1N=C(c2ccc(Cl)cc2Cl)CC1(O)c1cc(F)c(Cl)cc1Cl` (stereo not given), the growth rises from 101% to 134%.

Compared with `COc1ccc(-c2c(C#N)cnc(N)c2-c2nc3cc(C)c(C)cc3[nH]2)cc1`, `O=c1c2ccccc2[nH]n1Cc1ccc2c(c1)OCO2` is higher in growth: 56.6% for the first, 103% for the second.

In the case of `O=C(Nc1cccc(-n2ccc3c(NC(=O)c4ccccc4)nccc32)c1)Nc1cc(C(F)(F)F)cc(C(F)(F)F)c1`, the growth is reported as -19.4% (active).
With `CCN(CC)c1ccc(C2CC(c3cc(OC)c(OC)c(OC)c3)=NN2)cc1` (stereo not given) the growth was -20.9% (active).
For `CCCCCCCCCCCCCCCCCCNCc1ccc(Cl)cc1`, the growth was -74.4% (active).
